Inconclusive results are not listed. Active and inactive are the calls of the source. Unless noted, the call rests on the fitted dose curve; in most records, active means well fitted curve in the direction sought with a large enough effect; inconclusive means small, poorly fitted or top-dose-only effect, or another doubt; inactive means no such curve, though single readings can be large; an effect the other way counts as inactive or inconclusive.

These results are taken from PubChem BioAssay (NCATS).

Assay [1] in a line: Validation of Assay for Modulators of Lamin A Splicing (AID 1459; active means well fitted curve in the direction sought with a large enough effect in the signal ratio; the % refers to the signal ratio;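 further: cells exposed to compound for two days before reading; ratio rise marks activators and ratio drop marks inhibitors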). The procedure, abridged:
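Splicing correction read as GFP (500-530 nm) over DsRed2 (575-640 nm) object intensity after 48 h compound exposure of reporter HeLa S3 clones (600 cells/well, 2% FBS medium); ancitabine and cycloheximide titrations, 0.5% DMSO as vehicle.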

Assay [2] concerns the target DNA repair nuclease/redox regulator APEX1 (Homo sapiens) (UniProt P27695). In words: qHTS Validation Assay for Inhibitors of the Human Apurinic/apyrimidinic Endonuclease 1 (APE1) (AID 1705; further: potency means the concentration at half of the fitted maximal effect). The procedure, abridged: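 Activity read as rising fluorescence (598 nm emission, 525 nm excitation) from incision of a TAMRA/BHQ-2 duplex carrying a THF abasic site (50 nM). Compound and enzyme sat 15 min at RT before substrate start; signal change between first and third 60-s reads.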
A general note: Quantitative high-throughput screening tests each substance at several concentrations.

Assay [3] is described as follows: Counterscreen for APE1 Inhibitors: Fluorescent Dye Displacement Validation Assay (AID 1707). In short, it runs like this:
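Thiazole Orange (250 nM) bound to 50 nM TAMRA-labelled dsDNA with tetrahydrofuran abasic site; displacement by DNA-binding compounds lowers fluorescence. Buffer 50 mM Tris-HCl pH 7.5, 50 mM NaCl, 2 mM MgCl2, 0.01% Tween-20; endpoint read at 480/540 nm.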
In general terms: A counterscreen serves to expose hits that act by an unwanted route or on another target.

Assay [4] is described as follows: qHTS for differential inhibitors of proliferation of Plasmodium falciparum line 7G8 (AID 1815).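 Further: parasite growth measured after three days of incubation.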 Further: potency means the concentration at half of the fitted maximal effect.
Assay [5] can be described thus: qHTS for differential inhibitors of proliferation of Plasmodium falciparum line GB4 (AID 1816).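 Further: parasite growth measured after 72 h incubation.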 Further: potency means the concentration at half of the fitted maximal effect. Conditions: Potency: Plasmodium falciparum GB4 proliferation inhibition.
Assay [6] is described as follows: qHTS for differential inhibitors of proliferation of Plasmodium falciparum line 3D7 (AID 1876). Further: potency means the concentration at half of the fitted maximal effect.
Assay [7] is described as follows: qHTS for differential inhibitors of proliferation of Plasmodium falciparum line D10 (AID 1877).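 Further: parasites grown with compound for 72 h before DNA staining.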 Further: potency means the concentration at half of the fitted maximal effect.
Assay [8] in a line: qHTS for differential inhibitors of proliferation of Plasmodium falciparum line Dd2 (AID 1882). Further: nearly all actives have a fitted effect of over 65% in size. Further: potency means the concentration at half of the fitted maximal effect. The settings on record: Potency: Plasmodium falciparum Dd2 proliferation inhibition. In short, it runs like this: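 SYBR Green I DNA fluorescence read-out, ex 485/em 535 nm. Signals were normalized to 0.29 uM artemisinin and DMSO wells, then corrected using vehicle-only plates flanking each stack. Parasite growth ran 72 h in erythrocytes before lysis.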

A short description of assay [9]: qHTS for differential inhibitors of proliferation of Plasmodium falciparum line W2 (AID 1883).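 Further: parasites grown with compound for 72 h before lysis and staining.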 Further: potency means the concentration at half of the fitted maximal effect. The settings on record: Potency: Plasmodium falciparum W2 proliferation inhibition.
Assay [10] is described as follows: qHTS for differential inhibitors of proliferation of Plasmodium falciparum line HB3 (AID 1886).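 Further: parasites grown with compound for 72 h before SYBR Green readout.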 Further: potency means the concentration at half of the fitted maximal effect. Conditions: Potency: Plasmodium falciparum HB3 proliferation inhibition.
Assay [11] can be described thus: qHTS Assay for Modulators of Human Peripheral Myelin Protein 22 (PMP22) Expression/Activity (AID 1967; active means well fitted curve in the direction sought with a large enough effect in the signal ratio; the % refers to the signal ratio). The procedure, abridged:
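Readout is the corrected green/red luminescence ratio after 24 h compound exposure, normalised to untreated cells (0%). Engineered MSC80 mouse Schwann cells express green luciferase from the mouse Pmp22 promoter and red luciferase from EF-alpha as internal control.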

Assay [12] deals with Ferritin light chain (Equus caballus) (UniProt P02791). In words: qHTS Validation Assay for Identification of Novel General Anesthetics (AID 2323). Further: series mostly up to about 77 µM. The procedure, abridged:
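Competitive displacement of the profluorescent anesthetic 1-AMA (50% saturated, PBS) from 10 uM apoferritin, 10 min, room temperature. Activity is normalized 380/535 nm fluorescence; concentration-response fitted with a four-parameter Hill equation.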

Assay [13] addresses ATP-dependent DNA helicase Q1 (Homo sapiens) (UniProt P46063). In words: qHTS Validation Assay for Inhibitors of RecQ-Like Dna Helicase 1 (RECQ1) (AID 2353). The procedure, abridged: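 50 nM RECQ1T1 preincubated 15 min with compound in Tris pH 8.0 buffer with MgCl2, DTT, Tween-20 and 2.5 ug/ml poly(dI-dC); started with 200 nM TAMRA/BHQ-2 forked duplex and 2 mM ATP. Unwinding read as fluorescence (525/598 nm), two reads 2 h apart.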

For assay [14], the target named is Endonuclease 4 (Escherichia coli (strain K12)) (UniProt P0A6C1). In words: Counterscreen for APE1 Inhibitors: qHTS Validation Assay for Inhibitors of Endonuclease IV (AID 1708). The procedure, abridged: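 Enzymatic AP-site incision assay using a double-stranded THF substrate labelled with TAMRA and BHQ-2; released fluorescence signals activity. Enzyme 2 nM, substrate 50 nM, 15 min compound preincubation.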

Assay [15] has as its target alpha-glucosidase (Oryza sativa, rice) (UniProt Q653V4). In words: Counterscreen for Glucocerebrosidase Inhibitors: qHTS Assay for Rice alpha-Glucosidase at pH 5.0 (AID 997). In short, it runs like this:
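Rice alpha-glucosidase (4 nM final) with 400 uM 4-methylumbelliferyl-alpha-D-glucopyranoside in citrate buffer pH 5.0, 20 min at room temperature, stopped at pH 10; fluorescence 365/440 nm, compounds 0.7 nM–77 uM, AC50 from Hill fits.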

Assay [16] deals with RecQ-like DNA helicase BLM (Homo sapiens) (UniProt P54132). In words: qHTS Validation Assay for Inhibitors of Bloom's syndrome helicase (BLM) (AID 2364). In short, it runs like this:
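Forked 20-bp duplex substrate (200 nM, TAMRA/BHQ-2) plus 2 mM ATP added after 15 min compound preincubation with 50 nM enzyme, pH 8.0, poly(dI-dC) 2.5 ug/ml. Strand separation followed by fluorescence (525/598 nm) over 2 h, normalized to enzyme-free and DMSO controls.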

Sequence of ATP-dependent DNA helicase Q1 (Homo sapiens) (P46063 whole entry, looked up): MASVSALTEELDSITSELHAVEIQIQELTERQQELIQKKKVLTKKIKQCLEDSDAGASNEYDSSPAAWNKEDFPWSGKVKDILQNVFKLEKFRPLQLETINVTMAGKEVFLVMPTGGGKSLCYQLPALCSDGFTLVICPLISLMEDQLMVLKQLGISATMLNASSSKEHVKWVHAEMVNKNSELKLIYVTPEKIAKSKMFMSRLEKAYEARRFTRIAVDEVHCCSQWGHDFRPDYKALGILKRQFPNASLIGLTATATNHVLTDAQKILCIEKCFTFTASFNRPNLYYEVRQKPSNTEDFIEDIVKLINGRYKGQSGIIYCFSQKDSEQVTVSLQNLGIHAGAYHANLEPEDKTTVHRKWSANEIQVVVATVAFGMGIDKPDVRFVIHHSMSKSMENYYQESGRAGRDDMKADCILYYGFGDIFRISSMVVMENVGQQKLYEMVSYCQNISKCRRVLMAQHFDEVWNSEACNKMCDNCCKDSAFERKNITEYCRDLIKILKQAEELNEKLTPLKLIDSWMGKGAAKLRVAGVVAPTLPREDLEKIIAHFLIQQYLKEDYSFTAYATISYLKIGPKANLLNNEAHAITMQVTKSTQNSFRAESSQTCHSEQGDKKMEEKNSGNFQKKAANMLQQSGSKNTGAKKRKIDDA
Sequence of DNA repair nuclease/redox regulator APEX1 (Homo sapiens) (P27695 whole entry, looked up): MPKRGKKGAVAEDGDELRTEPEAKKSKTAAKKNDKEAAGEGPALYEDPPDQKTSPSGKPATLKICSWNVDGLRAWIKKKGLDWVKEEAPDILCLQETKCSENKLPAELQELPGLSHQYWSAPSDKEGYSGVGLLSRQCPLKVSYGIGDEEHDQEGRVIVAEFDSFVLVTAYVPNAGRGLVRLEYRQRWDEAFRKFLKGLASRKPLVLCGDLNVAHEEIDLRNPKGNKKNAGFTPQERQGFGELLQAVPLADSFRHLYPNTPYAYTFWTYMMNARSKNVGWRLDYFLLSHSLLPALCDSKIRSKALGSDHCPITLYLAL
Sequence of Ferritin light chain (Equus caballus) (P02791 2-175 limits assumed): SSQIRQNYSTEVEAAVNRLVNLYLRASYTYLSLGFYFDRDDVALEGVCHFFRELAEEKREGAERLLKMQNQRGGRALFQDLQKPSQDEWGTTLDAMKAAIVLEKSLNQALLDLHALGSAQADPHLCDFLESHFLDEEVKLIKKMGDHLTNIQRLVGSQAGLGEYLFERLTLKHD
Sequence of RecQ-like DNA helicase BLM (Homo sapiens) (P54132 whole entry, looked up): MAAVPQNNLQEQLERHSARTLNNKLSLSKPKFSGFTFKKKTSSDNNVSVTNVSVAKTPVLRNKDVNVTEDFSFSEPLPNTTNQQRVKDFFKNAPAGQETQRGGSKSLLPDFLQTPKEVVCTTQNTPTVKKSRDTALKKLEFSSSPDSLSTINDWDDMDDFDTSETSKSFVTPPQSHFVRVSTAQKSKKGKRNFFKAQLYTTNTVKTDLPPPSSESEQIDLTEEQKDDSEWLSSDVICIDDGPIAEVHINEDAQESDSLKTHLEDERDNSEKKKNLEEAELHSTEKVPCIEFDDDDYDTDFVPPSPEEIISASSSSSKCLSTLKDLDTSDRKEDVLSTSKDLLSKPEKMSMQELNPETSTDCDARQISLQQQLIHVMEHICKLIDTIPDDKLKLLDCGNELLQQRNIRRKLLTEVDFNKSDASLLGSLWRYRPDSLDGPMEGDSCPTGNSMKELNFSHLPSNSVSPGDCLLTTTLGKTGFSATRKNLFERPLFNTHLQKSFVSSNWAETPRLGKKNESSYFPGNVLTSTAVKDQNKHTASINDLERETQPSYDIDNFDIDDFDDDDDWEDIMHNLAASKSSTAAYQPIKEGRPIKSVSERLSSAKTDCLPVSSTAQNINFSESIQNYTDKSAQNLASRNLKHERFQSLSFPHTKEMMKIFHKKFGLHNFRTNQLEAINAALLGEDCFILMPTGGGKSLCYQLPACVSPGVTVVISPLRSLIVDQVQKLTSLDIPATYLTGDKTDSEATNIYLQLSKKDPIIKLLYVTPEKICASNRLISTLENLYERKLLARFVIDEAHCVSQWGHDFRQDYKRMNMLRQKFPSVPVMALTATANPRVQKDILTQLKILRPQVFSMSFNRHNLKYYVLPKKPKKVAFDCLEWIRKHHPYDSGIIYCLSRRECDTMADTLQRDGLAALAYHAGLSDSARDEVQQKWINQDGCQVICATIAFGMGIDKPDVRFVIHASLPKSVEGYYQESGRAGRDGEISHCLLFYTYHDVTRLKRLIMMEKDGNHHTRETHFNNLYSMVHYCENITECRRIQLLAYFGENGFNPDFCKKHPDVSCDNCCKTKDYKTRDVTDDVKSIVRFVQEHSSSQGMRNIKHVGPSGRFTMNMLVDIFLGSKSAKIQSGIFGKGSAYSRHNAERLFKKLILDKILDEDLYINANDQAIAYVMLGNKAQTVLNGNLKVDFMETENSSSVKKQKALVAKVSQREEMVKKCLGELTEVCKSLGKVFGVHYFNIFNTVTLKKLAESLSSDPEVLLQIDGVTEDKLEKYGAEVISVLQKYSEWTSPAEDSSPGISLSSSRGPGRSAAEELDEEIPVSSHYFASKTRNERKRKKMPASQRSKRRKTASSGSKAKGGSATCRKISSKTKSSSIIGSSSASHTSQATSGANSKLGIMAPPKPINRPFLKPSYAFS

For `CC(N)(C(=O)O)c1ccc(C(=O)O)cc1` (stereo not given), the call in assay [1] and in [11] was inactive. Further, the Potency entry in assay [2], in [3], in assay [4], in [5], in assay [6] and in [7] was “inactive” in each case. Further, the Potency entry in assay [8], in [9], in assay [10], in [12] and in [13] was “inactive” in each case.
For `CC1CCN=C(N)S1` (stereo not given), the result in assay [1] was inactive. The Potency entry in assay [2], in assay [3], in [14], in assay [4], in [7] and in [8] was “inactive” each time. Further, the Potency entry in assay [10], in assay [12] and in assay [13] was “inactive” throughout. In addition, the Potency in [9] was 11.2 µM (active).
On to `CNc1ncnc2c1ncn2[C@H]1C[C@H](OP(=O)(O)O)[C@@H](COP(=O)(O)O)O1`, for which the outcome in [1] and in [11] was inactive. Besides, the Potency entry in assay [2], in assay [3], in assay [4], in assay [5], in [6] and in assay [7] was “inactive” in each case. The Potency result in assay [8], in assay [9], in [10], in assay [12] and in assay [13] was “inactive” in each case.
With `COC(=O)[C@H](NC(=O)c1cc(-c2ccccc2)nc2ccccc12)c1ccccc1`, the outcome in assay [15] and in assay [1] was inactive. The Potency result in assay [2], in [3], in assay [6], in assay [7], in [8] and in assay [12] was “inactive” throughout. Moreover, the Potency in assay [4] was 11.2 µM (active); in [9] it was 12.6 µM (active).
Turning to `Cn1cc(C(F)(F)F)nc1-c1ccc(OCC(O)CNCCOc2ccc(O)c(C(N)=O)c2)cc1` (stereo not given), the compound was called inactive in [1]. The Potency entry in [2], in assay [3], in assay [8], in [12] and in assay [16] was “inactive” in each case. In addition, the Potency in [4] was 12.6 µM (active); in assay [5], 12.6 µM (active); in assay [6], 2.82 µM (active); in assay [7] it was 3.16 µM (active); in assay [9], 10 µM (active); in [10] it was 5.62 µM (active).
As to `CO/N=C(\C(=O)N[C@@H]1C(=O)N2C(C(=O)O)=C(CSc3nc(=O)c(O)nn3C)CSC12)c1csc(N)n1` (stereo not given in full), the result in [1] and in assay [11] was inactive. Further, in [2], the Potency was 2.24 µM (active). Moreover, the Potency result in assay [3], in [4], in assay [5], in assay [6], in assay [7] and in [8] was “inactive” in each case. Besides, the Potency entry in assay [9], in assay [10] and in assay [12] was “inactive” in each case.
Turning to `c1ccc(C2CN3CCSC3=N2)cc1` (stereo not given), the outcome in assay [1] was inactive. Further, the Potency result in [2], in assay [3], in assay [4], in [6], in assay [7] and in assay [8] was “inactive” throughout. In addition, the Potency result in assay [10], in [13] and in assay [16] was “inactive” in each case.
`O=c1[nH]c2cc(Cl)ccc2c(O)c1-c1ccc(Oc2ccccc2)cc1`: the call in [15], in assay [1] and in assay [11] was inactive. The Potency result in [2], in assay [3], in assay [14], in [4], in [6] and in [7] was “inactive” throughout. In addition, the Potency result in [8], in [10] and in assay [13] was “inactive” throughout.
As for `CCCCCC[C@@H]([C@@H](C)O)n1cnc2c(N)ncnc21`, the compound was called inactive in assay [1] and in [11]. Moreover, the Potency entry in assay [2], in assay [3], in [4], in [5], in [7] and in [8] was “inactive” in each case. The Potency result in assay [10] and in assay [12] was “inactive” in each case.
On to `C[C@H](O)C(=O)C1=Nc2c(nc(N)[nH]c2=O)NC1`, for which the compound was called inactive in [15], in [1] and in assay [11]. The Potency entry in assay [2], in assay [3], in [4], in assay [5], in assay [6] and in [7] was “inactive” in each case. For the same compound, the Potency result in assay [8], in assay [10], in assay [12] and in [13] was “inactive” throughout.
Turning to `CCCCCCCCCCC/C=C\C(C)(C)/C=C\CCCC(=O)O`, the outcome in assay [15], in assay [1] and in assay [11] was inactive. Moreover, the Potency in [2] is 35.5 µM (active). Moreover, the Potency result in assay [3], in assay [5], in assay [6], in assay [7], in assay [8] and in [10] was “inactive” throughout.
For `Nc1ccc(N2C(=O)c3ccccc3C2=O)c(Cl)c1`, the call in assay [15] and in assay [1] was inactive. In addition, the Potency result in [2], in [3], in assay [4], in assay [5], in assay [6] and in assay [7] was “inactive” each time. The Potency result in [8], in [10], in assay [12] and in assay [13] was “inactive” each time.
On to `CC(C)C[C@H](NC(=O)C1OC1C(=O)O)C(=O)NCCCCN=C(N)N` (stereo not given in full), for which the compound was classed as inactive in assay [1] and in assay [11]. Besides, the Potency result in [2], in assay [3], in assay [12] and in [13] was “inactive” in each case. Besides, the Potency in assay [4] was 4.47 µM (active); in [5] it was 3.16 µM (active); in assay [6] it was 2.51 µM (active); in [7], 3.55 µM (active); in [8], 6.31 µM (active); in assay [9] it was 2.51 µM (active). The Potency in assay [10] was 2.51 µM (active).
In the case of `NC1(C(=O)O)CCCCC1`, the call in assay [15], in assay [1] and in assay [11] was inactive. Further, the Potency entry in [2], in assay [3], in assay [4], in assay [5], in [6] and in assay [7] was “inactive” throughout. Besides, the Potency entry in [8], in assay [9], in assay [10], in assay [12] and in [13] was “inactive” throughout.
